This passage reports outcome and AC50 results from PubChem BioAssay (EPA / NIEHS).

Several values for one entry are separate records, joined by “and”; a condition that tells them apart may be missing. Equal entries are not always repeated. Some compounds were tested as several samples or in several runs, with calls that do not always agree. Activity calls are given as the source filed them. The calls were made as follows: active = hit-call score of the fitted dose curve at least 0.9, where 1 is the maximum; inactive = score below 0.9.

The term AC50 denotes the concentration giving half of the maximal activity seen.

Read-out in the test: CD69, CD69 (gene 969)
The experiment in a line: BSK_SAg_CD69: BioMAP Diversity Plus: SAg Assay for CD69 Biomarker Activity (AID 2283089). The conditions noted are these: primary human HUVEC with PBMC; actives raise or lower the signal. As for the experimental part: BSK_SAg is a cell-based, multiplexed-readout assay that uses umbilical vein endothelium and peripheral blood mononuclear cells, a human vascular primary cell co-culture, with measurements taken at 24 hours after chemical dosing in a 96-well plate.BSK_SAg_CD69 is one of 10 assay component(s) measured or calculated from the BSK_SAg assay. It is designed to make measurements of enzyme-linked immunosorbent assay, a form of binding reporter, as detected with fluorescence intensity signals by Enzyme-linked immunosorbent assay technology.Data from the assay component BSK_SAg_CD69 was analyzed into 1 assay endpoint. This assay endpoint, BSK_SAg_CD69, was analyzed with bidirectional fitting relative to DMSO as the negative control and baseline of activity. Using a type of binding reporter, gain or loss-of-signal activity can be used to understand changes in the signaling as they relate to the gene CD69. Furthermore, this assay endpoint can be referred to as a primary readout, because this assay has produced multiple assay endpoints where this one serves a signaling function. To generalize the intended target to other relatable targets, this assay endpoint is annotated to the cytokine intended target family, where the subfamily is inflammatory factor.
The levels of cell surface (or secreted, indicated by the prefix "s") biomarker endpoints were measured by ELISA. Overt cytotoxicity to cells in confluent adherent cultures (all systems other than the BT system) was assessed by measuring total protein levels using sulforhodamine B (SRB) staining in parallel cultures at the time of biomarker measurements, indicated as SRB endpoints. For proliferation assays for adherent cell types, individual cell types are cultured at sub-confluence and relative cell numbers quantified by SRB staining at time points optimized for each system (48 h: 3C and CASM3C systems; 72 h: BT and HDF3CGF systems; 96 h: SAg system). SRB was performed by staining cells with 0.1% SRB after fixation with 10% TCA and reading wells at 560 nm.Viability and proliferation of PBMC (T cells) was quantified by Alamar Blue reduction for the SAg and BT systems. For PBMC viability (referred to as PBMC Cytotoxicity within the assay endpoint names), cells were plated (75,000/well in a 96-well plate) and then chemical samples added for 1 h before addition of activators, SEB and TSST-1 (20 ng/mL final concentration each). Cells were incubated for 90 h. Then, Alamar Blue (20 uL/well) (Invitrogen, Cat DAL1100) was added for 6 h, and the plates were read with a fluorescence microplate reader at 546/580 nm (excitation/emission). For PBMC proliferation, cells were plated and activated as above but incubated for only 16 h prior to addition of Alamar Blue. Plates were read after 6 h.
As for `C[C@]12CC[C@H]3C(=CCc4cc(O)ccc43)[C@@H]1CCC2=O`, the outcome was inactive.
On the same count and under the same terms, next, `O=C(O)C(F)(F)C(F)(F)C(F)(F)OC(F)(C(F)(F)F)C(F)(F)F`: “inactive”.
Take `OCC(F)(F)C(F)(F)C(F)(F)C(F)(F)C(F)(F)C(F)(F)C(F)(F)C(F)(F)CO`: the result was inactive and the AC50 is 5.61 µM (active).
For the compound `O=C=Nc1cccc2c(N=C=O)cccc12`, the outcome was inactive.
On the same count and under the same terms, next, `O=C(Cl)C(F)(F)C(F)(F)C(F)(F)C(F)(F)C(F)(F)C(F)(F)C(F)(F)F`: “inactive”; `C=CC(=O)OCC(F)(F)C(F)(F)C(F)(F)C(F)(F)C(F)(F)C(F)(F)C(F)(F)C(F)F`: “inactive”.
Consider `CCN=C1C=CC(=C(c2ccc(N(CC)CC)cc2)c2ccc(N(CC)CC)cc2)c2ccccc21`, for which the AC50 was 1.34 µM (active) and 765 nM (active).
With `O=C(O)CCC(F)(F)C(F)(F)C(F)(F)F`, the result was inactive.
With `CCN(CCO)S(=O)(=O)C(F)(F)C(F)(F)C(F)(F)C(F)(F)C(F)(F)C(F)(F)C(F)(F)C(F)(F)F`, the AC50 is 9.85 µM (active) and the outcome was inactive.
On to `CCN(CC)c1ccc(C=O)c(O)c1`, for which the result was inactive.
Still for that read-out and setting: the value for `COC(F)(C(F)F)C(F)(F)F` (stereo not given) was “inactive”; that for `NCC(F)(F)C(F)(F)C(F)(F)C(F)(F)C(F)(F)C(F)(F)F` was “inactive”.
With `C=CC(=O)OCC(F)(F)C(F)(F)C(F)(F)COC(=O)C=C`, the AC50 was 8.7 µM (active) and 8.29 µM (active).
As for `CO[Si](C)(CCC(F)(F)C(F)(F)C(F)(F)C(F)(F)C(F)(F)C(F)(F)F)OC`, the result was inactive.
On the same count and under the same terms, the value for `CCOC(C=C(C)CCC=C(C)C)OCC` was “inactive”.
Still for that read-out and setting: the value for `OCC(F)(F)C(F)(F)C(F)(F)CO` was “inactive”; that for `FC(F)(F)C(F)(F)C(F)(F)C(F)(F)C(F)(F)C(F)(F)C(F)(F)CCI` was “inactive”; that for `CCN(CC)c1ccc(C=O)cc1` was “inactive”.
As for `OCC(F)(F)C(F)(F)C(F)(F)C(F)(F)C(F)(F)C(F)(F)CO`, the result was inactive.
Turning to `OCC(O)CC(F)(F)C(F)(F)C(F)(F)C(F)(F)C(F)(F)C(F)(F)C(F)(F)C(F)(F)F` (stereo not given), the result was inactive.
Take `O=S(=O)(O)CCC(F)(F)C(F)(F)C(F)(F)C(F)(F)F`: the result was inactive.
On the same count and under the same terms, next, `O=C(Cl)C(F)(F)C(F)(F)C(F)(F)C(F)(F)C(F)(F)C(F)(F)F`: “inactive”; `O=C(O)CCC(F)(F)C(F)(F)C(F)(F)C(F)(F)C(F)(F)C(F)(F)C(F)(F)F`: “inactive”.
The same measure, in the same setting: the value for `O=C(O)C(F)(F)C(F)(F)C(F)(F)C(F)(F)C(F)(F)C(F)(F)C(F)F` was “inactive”; that for `NC(=O)C(F)(F)C(F)(F)C(F)(F)C(F)F` was “inactive”; that for `NC(=O)C(F)(F)C(F)(F)C(F)(F)C(F)(F)C(N)=O` was “inactive”.
Same read-out and setting: the value for `O=C(O)C(F)(F)C(F)(F)C(F)(F)OC(F)(F)F` was “inactive”; that for `OCC(O)CC(F)(F)C(F)(F)C(F)(F)C(F)(F)F` (stereo not given) was “inactive”.
As to `O=S(=O)(Cl)C(F)(F)C(F)(F)C(F)(F)C(F)(F)C(F)(F)C(F)(F)C(F)(F)C(F)(F)F`, the result was inactive and the concentration at half-maximal activity (AC50) was 15 µM (active).
Turning to `O=S(=O)(OCC(F)(F)F)C(F)(F)C(F)(F)C(F)(F)C(F)(F)F`, the outcome was inactive.
Still for that read-out and setting: next, `NC(O)(C(F)(F)F)C(F)(F)F`: “inactive”; `C=C(C)C(=O)OCC(F)(F)C(F)(F)C(F)(F)C(F)F`: “inactive”; `Nc1cc([N+](=O)[O-])cc(Cl)c1O`: “inactive”.
Take `O=S(=O)(O)CCC(F)(F)C(F)(F)C(F)(F)C(F)(F)C(F)(F)C(F)(F)C(F)(F)C(F)(F)F`: the outcome was inactive.
Take `NCC(F)(F)C(F)(F)C(F)(F)C(F)(F)C(F)(F)C(F)(F)C(F)(F)C(F)(F)F`: the result was inactive.
Still for that read-out and setting: the value for `Brc1nc2ccccc2s1` was “inactive”; that for `OCCCCC(F)(F)C(F)(F)C(F)(F)C(F)(F)F` was “inactive”.
